Bioassay records as filed in PubChem.
Only some compounds are listed: those with a hit (about 1.4% of all), similar ones and a draw of the others.
PrP UTR inh: inhibition of PrP 5' UTR reporter expression; AID 488862; inhibition, % (test concentration not listed); cell-based PrP 5' UTR mRNA reporter, plate reader; 340,000 compounds, 0.35% hits; in the data active = inhibition above about 52%; note: 0 = median of the neutral control wells
PrPC TRFRET: cell surface PrPC inhibition, primary TR-FRET screen; 370,000 compounds, 0.43% hits; P04156; inhibition, % at 13.8 µM; AID 720596; TR-FRET read-out; in the data active = inhibition above about 24%; note: 0% = median of the test wells and 100% = reference compound wells
BH1578 lux ind: quorum light induction in luxS cqsA deficient V. cholerae; 350,000 compounds, 0.16% hits; V. cholerae BH1578 lux reporter, luminescence, 6 h; activation, % at 18.7 µM; in the data active = activation mostly above about 9.7%, no sharp cut-off
SSB-PriA inh: blocks PriA binding to SSB C-terminal tail. AlphaScreen SSBct-PriA binding, biotinylated peptide. inhibition, % at 33 µM. 430,000 compounds, 0.6% hits; in the data active = inhibition mostly above about 37%, no sharp cut-off; inactive = mostly below about 20%;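 note: plate controls were negative control peptide for no effect and reference peptide for full effect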
FadD28 FP inh: blocks FadD28 binding to the bisubstrate probe; fluorescence polarization; 360,000 compounds, 0.22% hits; inhibition, % at 12.5 µM; in the data active = inhibition above about 8.5%, passing the limit was not always enough
Active calls of the source: *; i = inactive; . = no result shown; ! = not confirmed by another sample.

SMILES | PrP UTR inh | PrPC TRFRET | BH1578 lux ind | SSB-PriA inh | FadD28 FP inh
O=[N+]([O-])c1ccc(C2CCCC/C2=N\OCc2cccc(F)c2)c([N+](=O)[O-])c1 (stereo unspecified) | -13 | 4 | -1 | . | -1
CCCCCCCC/C=C\CCCCCCCC(=O)O | 4 | 8 | i | -6 | 2
N#Cc1nc(-c2ccco2)oc1N1CCCC1 | -14 | 2 | 0 | 0 | 1
Cc1c(Cl)cccc1S(=O)(=O)NCC#CCN1CCOCC1 | . | . | . | -6 | .
CCOc1ccc(OCCNC(=O)c2ccc(F)c(F)c2)cc1 | . | . | . | -3 | .
CCOC(=O)C1(Cc2ccccc2C)CCCN(C(=O)c2ccoc2)C1 (stereo unspecified) | -8 | 5 | i | 41* | 0
O=C(NC1CCCC1)c1cn(Cc2cccc(F)c2)nc1OCc1cccc(F)c1 | . | . | . | -13 | .
Cc1ccc(C2C3=C(CC(C)(C)CC3=O)NC3=C2C(=O)c2ccccc23)cc1 (stereo unspecified) | 8 | -24 | 0 | 51* | -1
O=S(=O)(CCc1ccccc1)NCC1CCN(C2CCCC2)CC1 | . | . | . | -7 | .
C/C(C=NNC(=O)c1cnccn1)=C/c1ccccc1 | . | . | . | -7 | .
CCC(C)NC(=O)CSc1nnc(-c2cc(-c3ccc(C)cc3)nc3ccccc23)n1N (stereo unspecified) | -10 | -9 | 40* | 1 | -2
O=C(NCC1CCN(c2ncccn2)CC1)c1ccsc1 | . | . | . | -15 | .
Cc1cc2oc(C(=O)N(Cc3ccc(N(C)C)cc3)CC3CCCO3)c(C)c2cc1C (stereo unspecified) | -13 | -5 | -1 | 50* | -2
NC(=NOC(=O)Cc1ccc([N+](=O)[O-])cc1)c1ccccn1 | . | . | . | 42* | .
CONC(=O)c1csc(-c2cc3ccccc3n2C)n1 | . | . | . | -20 | .
O=[N+]([O-])c1ccc(Sc2cccc3cccnc23)c2cccnc12 | -32 | -9 | -1 | 28 | -3
CCN(CC)c1ccc(C(=C2C=CC(=[N+](CC)CC)C=C2)c2ccc(S(=O)(=O)O)cc2S(=O)(=O)[O-])cc1 | -1 | -123 | i | 82* | 1
COc1ccc(Nc2nc3ccc(OC)cc3s2)cc1 | -48 | 4 | i | 38*! | 2
COc1cc2c(c(OC)c1)C(c1cccc(OC)c1OC)CC(=O)N2 (stereo unspecified) | -23 | 3 | 0 | 115* | -2
CC(C)CCOc1ccc(C=NN2C(=O)CSC2=S)cc1 | . | . | . | 6 | .
O=C(NC(=S)NNC(=O)c1ccccc1O)c1cccnc1 | -6 | -6 | 0 | 62* | -4
COCCN(Cc1ccsc1)S(=O)(=O)Cc1cc(F)ccc1F | . | . | . | -19 | .
CN(CC(=O)Nc1ccccc1Br)C(=O)c1ccc(COc2ccccc2)cc1 | -11 | 7 | 0 | -7 | -2
O=C(NC(=S)N1CCN(c2ccc(C(F)(F)F)cc2[N+](=O)[O-])CC1)c1cccs1 | -10 | -2 | 0 | 51* | 2
CC(C)(C)C(=O)Nc1ccccc1C(=O)NCCCn1ccnc1 | -17 | 6 | 0 | 51* | -2
SMILES | PrP UTR inh | PrPC TRFRET | BH1578 lux ind | SSB-PriA inh | FadD28 FP inh
C=CCNc1sc(C(=O)c2ccccc2)c(N)c1-c1nc2ccccc2s1 | -26 | . | 0 | 54* | 2
COc1cc(-c2nc3cnccn3c2Nc2ccc3c(c2)OCCO3)ccc1O | -7 | -3 | -1 | 22 | 3
Cc1cc(N2CCCC2)nc(Nc2ccc(NS(=O)(=O)c3ccc(I)cc3)cc2)n1 | . | . | . | 44* | .
CCc1nc2c(sc3cccc(F)c32)c(=O)n1CC(=O)Nc1ccc(N(CC)CC)cc1C | . | . | . | -6 | .
Cc1cc(C)n(-c2ccc(Nc3ccc(NC(=O)c4ccc(Br)o4)cc3)nn2)n1 | . | . | . | 11 | .
NNc1nc2ccccc2[nH]c1=O | . | . | . | 38* | .
COC(=O)c1sccc1NC(=O)C1CCCCC1C(=O)O (stereo unspecified) | -43 | 37* | i | -11 | -2
O=c1[nH]c(/C=C/c2ccc(Br)cc2)nc2ccccc12 | -67 | 0 | 2 | -6 | -5
O=C1/C(=C\c2cc([N+](=O)[O-])ccc2O)SC(=S)N1Cc1ccc(Cl)cc1 | -34 | 0 | 0 | -2 | 8.6*
CCN(C(=O)COC(=O)c1cccc2ccccc12)c1c(N)n(Cc2ccccc2)c(=O)[nH]c1=O | 9 | 7 | i | -5 | -3
